# Bioassay records deposited in PubChem BioAssay by several laboratories.
# Only some compounds are listed: those with a hit (about 2.7% of all), similar ones and a draw of the others.
# IDE cell activ = activators of human insulin-degrading enzyme in cells. HEK cells, FAbeta-B cleavage, fluorescence polarization; 0% vehicle, 100% cell-free pure enzyme wells. AID 493087. activation, % at 5.96 µM. 340,000 compounds, 0.073% hits. P14735;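 active = activation above the mean of all tested compounds plus 3 SD, set per screening campaign, cut at about 17% in these data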
# IDE inh = cellular human IDE inhibition; P14735; HEK cells, FAbetaB cleavage, fluorescence polarization; inhibition, % at 5.59 µM; 320,000 compounds, 0.41% hits; AID 434962;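 active = percent inhibition above the average of all tested compounds plus 3 SD, set per screening campaign, cut at about 16% in these data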;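 note: IDE supplied by intact live HEK cells; FP after avidin binding of uncleaved biotin substrate so inhibition keeps polarization high; 0% = DMSO wells and 100% = 60 µM reference IDE inhibitor Ii1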
# ANO1 block = inhibitors of mouse TMEM16A calcium-activated chloride channel; 310,000 compounds, 1.2% hits; normalized B-score (activity score, 25-100; higher = stronger inhibition) at 10 µM; AID 588511; HEK293 TMEM16A/YFP iodide influx fluorescence, ionomycin; Q8BHY3;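 active = ratio plate-corrected score three or more library SD toward inhibition, starting fluorescence score within five deviations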;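 note: score derived from kinetic fluorescence span divided by baseline fluorescence per well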
# CHT block = inhibits the human high affinity choline transporter; 310,000 compounds, 0.86% hits; CHT-expressing cells, membrane potential dye, choline response; hits give low values; B-score at 10 µM; Q9GZV3;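 active = B-score over 3 SD under the library average, and starting fluorescence ratio not unusually high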;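 note: choline stimulus applied at its EC90 after an EC20 pre-addition; B-score computed on integrated fluorescence ratio after choline addition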
# Target sequence (Q9GZV3 whole entry, looked up): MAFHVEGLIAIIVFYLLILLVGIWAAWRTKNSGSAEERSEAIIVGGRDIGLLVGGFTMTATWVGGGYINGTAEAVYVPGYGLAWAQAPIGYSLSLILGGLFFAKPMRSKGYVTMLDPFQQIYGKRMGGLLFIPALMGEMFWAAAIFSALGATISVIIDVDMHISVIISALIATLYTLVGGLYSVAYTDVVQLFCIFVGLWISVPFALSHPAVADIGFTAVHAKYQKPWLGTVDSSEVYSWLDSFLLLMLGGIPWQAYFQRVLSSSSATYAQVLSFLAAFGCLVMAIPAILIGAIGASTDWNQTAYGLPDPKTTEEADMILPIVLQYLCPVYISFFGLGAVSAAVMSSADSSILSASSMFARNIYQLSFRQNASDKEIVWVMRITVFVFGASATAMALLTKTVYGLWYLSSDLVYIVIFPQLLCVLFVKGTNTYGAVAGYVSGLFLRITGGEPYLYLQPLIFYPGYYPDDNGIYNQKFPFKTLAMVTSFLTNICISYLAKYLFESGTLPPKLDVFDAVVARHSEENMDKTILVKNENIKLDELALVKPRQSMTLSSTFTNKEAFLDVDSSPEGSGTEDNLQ
# ANO1 activ = mouse TMEM16A channel activation, primary screen. Q8BHY3. HEK293 TMEM16A/YFP-H148Q/I152L, iodide quench fluorescence; hits give low values. B-score at 10 µM. 340,000 compounds, 0.3% hits. AID 623877;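 active = fluorescence-ratio B-score plate-corrected deviation score at least 3 library SD below zero, with starting fluorescence score within 5 deviations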;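 note: channel opened by trigger with iodide after compound preincubation; score built on the fluorescence ratio of max minus min over baseline; more negative score means more quench and so TMEM16A activation or potentiation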
# CHT allo act = allosteric activators of human choline transporter CHT; CHT-expressing cells, membrane potential dye, choline EC20; hits give high values; LV-AA mutant CHT in HEK293 cells; 310,000 compounds, 0.49% hits; B-score at 10 µM; Q9GZV3;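 active = initial fluorescence not abnormally high and integrated response B-score, plate-corrected, over 3 SD above library mean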
# TMEM16A reconf = TMEM16A (mouse) chloride channel inhibition, re-confirmation. shares compounds with ANO1 block. HEK293 TMEM16A/YFP-H148Q, iodide quench fluorescence; ionomycin added to raise cell calcium. inhibition, % at 10 µM. 2,300 compounds, 39% hits;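 active = mean duplicate percent inhibition, scaled so buffer wells are 0 and the reference blocker 100, over three buffer SD above buffer mean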
# TMEM16A Ca cntr = counter-screen for TMEM16A inhibitors: effect on calcium mobilization; 2,300 compounds, 2% hits; calcium response (% of ionomycin), % at 10 µM; shares compounds with ANO1 block; TMEM16A/YFP HEK293, Fluo4 calcium mobilization;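 active = duplicate-averaged calcium signal over 20% of the ionomycin maximum, relative to buffer baseline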;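 note: each well's signal is peak minus trough fluorescence divided by its pre-addition baseline; 0% = buffer wells and 100% = ionomycin wells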
# Parental YFP cnt = parental YFP-HEK293 iodide quench counter-screen activity. shares compounds with ANO1 block. 2,300 tested, under 10 active. YFP ratio F(max-min)/F0 at 10 µM. ionomycin;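 active = yellow fluorescent protein signal ratio exceeding the buffer control mean by over 5 SD of those controls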;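 note: ratio is mean of duplicate wells from kinetic YFP trace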
# ClC-1 inh = selectivity of TMEM16A inhibitors: inhibition of rat ClC-1 chloride channel; shares compounds with ANO1 block; CHO ClC-1-YFP, iodide influx fluorescence quench; iodide control reads 0, buffer control 100; ratio percent, % at 10 µM; 2,300 tested, under 10 active;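 active = duplicate-mean ratio percent above the mean of iodide-only control wells, which defines zero, plus 5 of their SD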;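 note: higher percent means stronger block of ClC-1 iodide influx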
# Numbers without * were called inactive; i = inactive; nt = not tested or not shown; ! = not active in a repeat.
SMILES,IDE cell activ,IDE inh,ANO1 block,CHT block,ANO1 activ,CHT allo act,TMEM16A reconf,TMEM16A Ca cntr,Parental YFP cnt,ClC-1 inh
CCc1cc(C(=O)COc2ccc(F)cc2)c(O)cc1O,4,5,100*,i,i,i,20%*,i,-0.8,-4
CC1CCCCC12NC(=O)N(CC(=O)Nc1nccs1)C2=O (centres undefined),6,3,nt,nt,i,nt,nt,nt,nt,nt
CCN(CC)c1ccc2cc(NC(=O)CCC(=O)O)c(=O)oc2c1,-2,2,i,i,i,i,nt,nt,nt,nt
CCOC(=O)CSc1nnc(NC(=O)c2cc([N+](=O)[O-])cc([N+](=O)[O-])c2)s1,0,10,25*,i,i,i,i,i,-0.89,-11
CCCn1nnnc1NCc1ccccc1OCc1ccc(F)cc1,2,6,i,i,i,i,i,i,-1.1,-7
CC1CC(C)CN(Cc2nc3c(c(=O)n(C)c(=O)n3C)n2CCN2CCOCC2)C1 (centres undefined),0,4,100*,i,i,i,i,i,-1.2,-4
COc1cc(C2c3cc4c(cc3C(OC3OC5COC(c6cccs6)OC5C(O)C3O)C3COC(=O)C23)OCO4)cc(OC)c1O (centres undefined),2,12,25*,i,i,i,i,i,-1.2,-10
Cc1ccsc1C(=O)OCc1csc(-c2ccccc2)n1,7,6,100*,i,i,i,16%*,i,-1.1,-4
O=c1[nH]c2ccccc2n1CCCSCCCn1c(=O)[nH]c2ccccc21,-14,7,100*,i,i,i,38%*,i,-0.93,-8
COc1ccc(N2CCN(C(=O)CSc3nnc(-c4cc5ccccc5cc4O)n3C)CC2)cc1,-1,7,i,i,i,i,nt,nt,nt,nt
Clc1ccc(CSc2nccn2Cc2ccccc2)cc1,-3,9,100*,i,i,i,44%*,i,-0.84,-5
NNC(=O)c1ccc(COc2ccc(Br)cc2)o1,1,5,i,i,i,i,nt,nt,nt,nt
O=C(Cn1cnc2c(OCc3ccccc3)ncnc21)N[C@H](CO)Cc1cc2ccccc2[nH]1,6,-3,nt,nt,i,nt,nt,nt,nt,nt
Cc1ccc(OCCC(=O)Nc2ccc(S(=O)(=O)N3CCCC3)cc2)cc1,-7,8,nt,nt,i,nt,nt,nt,nt,nt
Cc1cc(S(=O)(=O)Nc2ccc3cn[nH]c3c2)c(C)cc1Cl,0,9,25*,i,i,i,16%*,i,-0.96,-12
COc1ccc(CC(=O)OCC(=O)Nc2ncc(Cl)c(C)c2Cl)cc1,2,nt,nt,nt,i,nt,nt,nt,nt,nt
Cc1csc(Sc2nc3c(c(=O)[nH]c(=O)n3C)n2Cc2ccccc2Cl)n1,-1,7,i,i,i,i,nt,nt,nt,nt
COc1ccccc1CCC(=O)OCC(=O)Nc1ccc2[nH]c(=O)[nH]c2c1,5,0,i,i,i,i,nt,nt,nt,nt
CCN(CC)S(=O)(=O)c1ccc(N2CCOCC2)c(NC(=O)COc2ccccc2C)c1,3,-4,nt,nt,i,nt,nt,nt,nt,nt
CCSc1nnc(NC(=O)CSc2nccn2-c2cccc(C)c2C)s1,nt,0,25*,i,nt,i,i,i,-0.98,-12
CC(NCCc1ccc(O)cc1)C(O)c1ccc(O)cc1 (centres undefined),-2,1,100*,i,i,i,i,i,-0.92,-10
COc1cc(OC)cc(-c2ncc3ccccn23)c1,-5,4,100*,i,i,i,i,i,-1,-8
c1ccc2c(c1)oc1c(Nc3ccc4c(c3)OCCO4)ncnc12,-11,0,25*,i,i,i,i,i,-0.92,3
COc1cccc(C2=CC(c3cccc(OC)c3OC)n3nnnc3N2)c1 (centres undefined),4,5,i,i,i,i,nt,nt,nt,nt
N#CCSc1nnc(COc2cccc3ccccc23)n1-c1ccccc1,-1,-7,25*,i,i,i,i,i,-1,-13
SMILES,IDE cell activ,IDE inh,ANO1 block,CHT block,ANO1 activ,CHT allo act,TMEM16A reconf,TMEM16A Ca cntr,Parental YFP cnt,ClC-1 inh
CCOC(=O)C1=C(c2ccccc2)OC(N)=C(C#N)C1c1ccco1 (centres undefined),6,4,25*,i,i,i,i,i,-0.86,-4
CC(C)(C)c1ccc(S(=O)(=O)N2CCN(CC(O)CN3CCOCC3)CC2)cc1 (centres undefined),6,3,nt,nt,i,nt,nt,nt,nt,nt
C=CCN(C(=O)C1CSC2(C)CCC(=O)N12)c1nc(-c2ccccc2)cs1 (centres undefined),-3,-2,i,i,i,i,nt,nt,nt,nt
COc1ccc(CNc2cccc3[nH]c(C(F)(F)F)nc23)cc1OC,4,-9,i,i,i,i,nt,nt,nt,nt
CCOCC(=O)Nc1cc(C(F)(F)F)ccc1Oc1cccc(Br)c1,3,-2,25*,i,i,i,18%*,i,-1.1,-9
COc1ccc(OCCN2CCCC2)cc1Nc1nnc(Cl)c(Nc2ccccc2S(C)(=O)=O)n1,4,nt,nt,nt,i,nt,nt,nt,nt,nt
CCN(CC)S(=O)(=O)c1cc(C(=O)Nc2ccncc2)ccc1Cl,-1,-1,100*,i,i,i,i,i,-1.1,-12
CCN(CC)S(=O)(=O)c1ccc(/C=C/C(=O)OCC(=O)Nc2cccnc2Cl)cc1,2,-3,nt,nt,i,nt,nt,nt,nt,nt
NS(=O)(=O)c1ccc(NC(=O)c2ccc(-c3ccccc3)cc2)cc1,nt,nt,nt,nt,i,nt,nt,nt,nt,nt
CC(C)Cn1c(SC(C)C(=O)NC2CC2)nnc1-c1ccccc1F (centres undefined),0,1,nt,nt,i,nt,nt,nt,nt,nt
CC(C)(NO)/C(=N/O)c1cccs1,1,1,25*,i,i,i,i,i,-1.1,-4
O=C(CN(C(=O)c1csnn1)c1ccc(F)cc1)NCc1ccc2c(c1)OCO2,-1,-3,i,i,i,i,nt,nt,nt,nt
CCN(CC)C(=O)C1CCCN(c2ccc([N+](=O)[O-])cc2/C=N/NC(=O)c2cccc(Br)c2)C1 (centres undefined),1,0,100*,i,i,i,i,i,-0.86,-12
